In the supplement of paper PMC11732987, “Enantioselective OTUD7B fragment discovery through chemoproteomics screening and high-throughput optimisation” (Communications Chemistry, 2025):

How the values were obtained:
Assay in all cases: log2 ratio of Biotin-Ahx-Ub-VS probe labelling (fragment/DMSO); higher = less target engagement (more negative = stronger competition), active = hit call of the paper (q ≤ 0.05, log2 ratio ≤ -1)
Conditions in all cases: compound concentration: 200 uM; treatment time: 3 h
USP34 = USP34 (UniProt Q70CQ2)
USP34, sequence (Q70CQ2 whole entry, the tested form may be a part): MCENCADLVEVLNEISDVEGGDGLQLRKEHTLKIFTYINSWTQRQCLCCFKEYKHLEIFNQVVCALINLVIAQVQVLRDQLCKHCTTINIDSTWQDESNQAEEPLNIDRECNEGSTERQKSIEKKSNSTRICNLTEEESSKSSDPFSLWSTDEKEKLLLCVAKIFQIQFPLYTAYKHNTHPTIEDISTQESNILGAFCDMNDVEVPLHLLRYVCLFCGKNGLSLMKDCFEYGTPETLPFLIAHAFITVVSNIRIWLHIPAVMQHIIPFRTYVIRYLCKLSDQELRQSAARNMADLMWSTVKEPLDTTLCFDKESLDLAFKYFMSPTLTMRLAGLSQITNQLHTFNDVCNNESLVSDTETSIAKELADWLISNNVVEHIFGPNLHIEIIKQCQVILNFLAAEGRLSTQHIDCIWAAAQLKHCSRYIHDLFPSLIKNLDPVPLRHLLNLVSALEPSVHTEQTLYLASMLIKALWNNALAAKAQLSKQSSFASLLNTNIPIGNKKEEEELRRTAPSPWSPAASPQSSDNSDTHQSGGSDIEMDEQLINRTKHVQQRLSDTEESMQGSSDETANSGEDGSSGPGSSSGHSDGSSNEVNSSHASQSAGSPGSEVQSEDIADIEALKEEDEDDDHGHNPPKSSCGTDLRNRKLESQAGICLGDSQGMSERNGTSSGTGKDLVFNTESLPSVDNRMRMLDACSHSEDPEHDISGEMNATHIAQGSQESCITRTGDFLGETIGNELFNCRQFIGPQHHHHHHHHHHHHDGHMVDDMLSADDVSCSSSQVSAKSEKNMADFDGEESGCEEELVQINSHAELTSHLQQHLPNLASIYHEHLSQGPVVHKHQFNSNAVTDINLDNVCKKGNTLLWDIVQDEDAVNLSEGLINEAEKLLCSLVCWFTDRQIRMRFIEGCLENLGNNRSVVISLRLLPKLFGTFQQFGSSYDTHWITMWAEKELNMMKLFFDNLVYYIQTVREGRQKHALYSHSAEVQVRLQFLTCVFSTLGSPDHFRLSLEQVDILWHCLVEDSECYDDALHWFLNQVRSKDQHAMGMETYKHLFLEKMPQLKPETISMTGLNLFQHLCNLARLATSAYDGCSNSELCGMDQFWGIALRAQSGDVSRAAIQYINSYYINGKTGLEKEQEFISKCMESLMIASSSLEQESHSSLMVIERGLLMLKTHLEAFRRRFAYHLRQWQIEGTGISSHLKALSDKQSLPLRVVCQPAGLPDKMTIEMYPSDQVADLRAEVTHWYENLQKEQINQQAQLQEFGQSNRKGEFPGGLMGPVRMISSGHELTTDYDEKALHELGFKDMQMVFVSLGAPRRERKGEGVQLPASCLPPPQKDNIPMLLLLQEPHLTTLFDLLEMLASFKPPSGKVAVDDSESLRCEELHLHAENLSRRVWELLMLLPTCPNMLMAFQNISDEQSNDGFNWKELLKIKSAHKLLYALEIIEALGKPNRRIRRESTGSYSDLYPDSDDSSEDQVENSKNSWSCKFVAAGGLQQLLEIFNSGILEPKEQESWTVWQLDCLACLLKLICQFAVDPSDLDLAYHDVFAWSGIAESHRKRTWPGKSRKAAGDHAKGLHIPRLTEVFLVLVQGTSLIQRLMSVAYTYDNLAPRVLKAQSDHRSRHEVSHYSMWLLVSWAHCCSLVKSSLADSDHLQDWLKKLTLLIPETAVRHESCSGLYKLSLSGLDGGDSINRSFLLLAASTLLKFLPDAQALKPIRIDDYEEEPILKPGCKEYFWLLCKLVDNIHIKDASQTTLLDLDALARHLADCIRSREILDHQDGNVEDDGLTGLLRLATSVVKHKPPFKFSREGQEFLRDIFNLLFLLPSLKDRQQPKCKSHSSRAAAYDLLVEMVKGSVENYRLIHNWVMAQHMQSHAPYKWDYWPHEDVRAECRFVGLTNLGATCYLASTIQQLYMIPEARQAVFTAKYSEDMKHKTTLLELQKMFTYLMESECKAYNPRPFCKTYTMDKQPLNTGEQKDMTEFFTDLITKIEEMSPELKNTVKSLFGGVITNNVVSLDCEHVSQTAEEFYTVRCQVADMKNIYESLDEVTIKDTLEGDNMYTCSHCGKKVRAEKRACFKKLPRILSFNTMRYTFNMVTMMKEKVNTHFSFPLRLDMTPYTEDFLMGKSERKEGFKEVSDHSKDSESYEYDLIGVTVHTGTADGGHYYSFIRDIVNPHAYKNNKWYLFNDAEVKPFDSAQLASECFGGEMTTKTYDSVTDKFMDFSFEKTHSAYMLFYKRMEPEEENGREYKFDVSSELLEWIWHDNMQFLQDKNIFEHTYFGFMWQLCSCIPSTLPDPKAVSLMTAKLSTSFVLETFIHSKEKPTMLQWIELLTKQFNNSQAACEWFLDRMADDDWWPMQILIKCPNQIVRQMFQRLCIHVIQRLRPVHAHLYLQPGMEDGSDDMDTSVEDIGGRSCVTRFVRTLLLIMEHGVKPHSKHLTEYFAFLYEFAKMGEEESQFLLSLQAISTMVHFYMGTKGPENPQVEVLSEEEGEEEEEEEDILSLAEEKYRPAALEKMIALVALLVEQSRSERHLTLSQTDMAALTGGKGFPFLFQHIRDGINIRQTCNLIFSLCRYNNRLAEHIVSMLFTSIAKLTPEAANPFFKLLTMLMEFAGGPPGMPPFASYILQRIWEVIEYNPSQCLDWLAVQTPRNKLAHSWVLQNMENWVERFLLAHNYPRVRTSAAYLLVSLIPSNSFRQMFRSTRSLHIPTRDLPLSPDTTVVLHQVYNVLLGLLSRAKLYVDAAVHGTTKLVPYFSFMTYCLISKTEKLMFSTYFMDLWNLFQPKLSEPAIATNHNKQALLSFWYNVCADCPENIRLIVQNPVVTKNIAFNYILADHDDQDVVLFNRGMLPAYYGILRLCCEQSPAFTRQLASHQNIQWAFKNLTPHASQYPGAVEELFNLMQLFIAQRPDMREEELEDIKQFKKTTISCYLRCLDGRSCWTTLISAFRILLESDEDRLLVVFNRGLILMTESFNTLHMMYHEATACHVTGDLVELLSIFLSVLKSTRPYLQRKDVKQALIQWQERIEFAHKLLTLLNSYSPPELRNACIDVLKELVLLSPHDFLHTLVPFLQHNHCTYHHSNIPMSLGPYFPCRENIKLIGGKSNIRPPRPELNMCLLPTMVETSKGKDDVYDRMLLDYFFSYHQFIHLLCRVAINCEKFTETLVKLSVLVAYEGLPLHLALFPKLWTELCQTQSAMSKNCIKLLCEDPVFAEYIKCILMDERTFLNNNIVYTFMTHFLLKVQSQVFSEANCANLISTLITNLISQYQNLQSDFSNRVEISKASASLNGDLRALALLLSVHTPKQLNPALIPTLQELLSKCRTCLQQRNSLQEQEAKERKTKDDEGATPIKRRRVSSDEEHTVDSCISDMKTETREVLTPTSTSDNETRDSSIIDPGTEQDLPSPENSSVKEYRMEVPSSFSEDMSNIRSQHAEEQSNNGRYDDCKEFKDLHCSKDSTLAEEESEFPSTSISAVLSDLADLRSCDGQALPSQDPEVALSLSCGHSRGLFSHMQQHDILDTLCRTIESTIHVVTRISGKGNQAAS
Method in brief: (§1)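 HEK293T lysate (495 µg per sample, in Tris/CHAPS/IGEPAL buffer with protease inhibitors) was treated in triplicate with fragment at 200 µM or with DMSO for 3 h. It was then treated with Biotin-Ahx-Ub-VS (0.5 µM final) for 1 h. Labelled DUBs were NeutrAvidin-enriched, digested with LysC and trypsin, and run by diaPASEF LC-MS/MS. Spectronaut label-free quantities were global-median-normalised. Values are average log2 ratios fragment/DMSO by unpaired t-test, using proteins with ≥2 unique peptides.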

USP36 = target: T1, USP36 (UniProt Q9P275)
T1 sequence (whole entry): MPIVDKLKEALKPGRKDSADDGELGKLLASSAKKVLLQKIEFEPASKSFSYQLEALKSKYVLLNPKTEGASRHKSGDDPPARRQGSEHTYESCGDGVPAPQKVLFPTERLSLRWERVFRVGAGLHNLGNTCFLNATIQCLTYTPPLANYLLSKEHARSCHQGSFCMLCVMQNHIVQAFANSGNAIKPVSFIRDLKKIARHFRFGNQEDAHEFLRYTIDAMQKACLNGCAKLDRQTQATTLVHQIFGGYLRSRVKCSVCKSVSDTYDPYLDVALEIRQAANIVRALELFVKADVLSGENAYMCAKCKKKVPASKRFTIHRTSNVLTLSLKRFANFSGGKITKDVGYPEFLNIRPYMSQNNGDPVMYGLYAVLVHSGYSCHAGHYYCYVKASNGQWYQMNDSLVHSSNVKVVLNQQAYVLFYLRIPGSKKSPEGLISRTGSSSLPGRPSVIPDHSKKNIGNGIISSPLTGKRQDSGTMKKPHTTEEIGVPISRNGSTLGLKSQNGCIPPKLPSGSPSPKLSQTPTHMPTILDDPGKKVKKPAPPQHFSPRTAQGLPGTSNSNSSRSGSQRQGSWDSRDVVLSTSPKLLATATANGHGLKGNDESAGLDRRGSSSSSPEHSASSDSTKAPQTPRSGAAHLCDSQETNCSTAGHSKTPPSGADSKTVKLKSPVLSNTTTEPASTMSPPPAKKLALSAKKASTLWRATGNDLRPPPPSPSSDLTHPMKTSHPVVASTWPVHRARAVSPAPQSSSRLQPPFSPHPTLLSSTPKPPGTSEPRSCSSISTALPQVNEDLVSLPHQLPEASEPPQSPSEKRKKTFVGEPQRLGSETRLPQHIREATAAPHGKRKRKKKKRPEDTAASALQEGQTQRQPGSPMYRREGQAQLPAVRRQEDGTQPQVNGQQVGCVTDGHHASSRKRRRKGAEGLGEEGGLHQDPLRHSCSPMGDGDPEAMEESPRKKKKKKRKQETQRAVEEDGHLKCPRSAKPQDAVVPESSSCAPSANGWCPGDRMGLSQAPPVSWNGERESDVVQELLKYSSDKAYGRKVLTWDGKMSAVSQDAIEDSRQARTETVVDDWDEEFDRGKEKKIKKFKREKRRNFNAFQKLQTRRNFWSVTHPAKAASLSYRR
Method in brief: as §1

USP38 = target: T2, USP38 (UniProt Q8NB14)
T2 sequence (whole entry): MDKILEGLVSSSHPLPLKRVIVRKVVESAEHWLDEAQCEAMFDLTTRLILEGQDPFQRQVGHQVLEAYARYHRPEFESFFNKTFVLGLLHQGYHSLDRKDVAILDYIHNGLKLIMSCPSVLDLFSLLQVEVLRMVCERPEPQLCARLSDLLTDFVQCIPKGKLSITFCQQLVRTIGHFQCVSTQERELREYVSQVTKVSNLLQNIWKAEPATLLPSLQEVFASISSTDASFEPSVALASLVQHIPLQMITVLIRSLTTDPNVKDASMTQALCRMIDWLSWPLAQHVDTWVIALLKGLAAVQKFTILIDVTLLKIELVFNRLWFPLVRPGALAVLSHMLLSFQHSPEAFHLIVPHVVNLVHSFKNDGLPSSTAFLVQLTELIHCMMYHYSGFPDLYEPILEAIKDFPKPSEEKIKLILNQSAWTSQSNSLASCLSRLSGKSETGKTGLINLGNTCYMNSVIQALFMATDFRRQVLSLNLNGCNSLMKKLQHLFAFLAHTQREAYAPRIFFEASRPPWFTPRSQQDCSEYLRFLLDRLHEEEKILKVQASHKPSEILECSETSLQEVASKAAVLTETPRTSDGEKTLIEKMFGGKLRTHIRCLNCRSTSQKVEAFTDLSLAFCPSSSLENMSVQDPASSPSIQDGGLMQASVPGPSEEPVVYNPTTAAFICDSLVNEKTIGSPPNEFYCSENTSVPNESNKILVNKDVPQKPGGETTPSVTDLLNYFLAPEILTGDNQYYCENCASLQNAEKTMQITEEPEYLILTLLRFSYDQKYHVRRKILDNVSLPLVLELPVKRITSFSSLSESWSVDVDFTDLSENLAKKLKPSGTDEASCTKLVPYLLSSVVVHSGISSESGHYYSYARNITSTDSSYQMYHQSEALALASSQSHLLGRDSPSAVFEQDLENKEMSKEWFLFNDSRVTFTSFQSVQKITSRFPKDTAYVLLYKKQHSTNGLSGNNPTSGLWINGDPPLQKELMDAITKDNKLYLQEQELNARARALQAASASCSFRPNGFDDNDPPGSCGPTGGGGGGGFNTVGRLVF
Method in brief: as §1

USP39 = target: T3, USP39 (UniProt Q53GS9)
T3 sequence (whole entry): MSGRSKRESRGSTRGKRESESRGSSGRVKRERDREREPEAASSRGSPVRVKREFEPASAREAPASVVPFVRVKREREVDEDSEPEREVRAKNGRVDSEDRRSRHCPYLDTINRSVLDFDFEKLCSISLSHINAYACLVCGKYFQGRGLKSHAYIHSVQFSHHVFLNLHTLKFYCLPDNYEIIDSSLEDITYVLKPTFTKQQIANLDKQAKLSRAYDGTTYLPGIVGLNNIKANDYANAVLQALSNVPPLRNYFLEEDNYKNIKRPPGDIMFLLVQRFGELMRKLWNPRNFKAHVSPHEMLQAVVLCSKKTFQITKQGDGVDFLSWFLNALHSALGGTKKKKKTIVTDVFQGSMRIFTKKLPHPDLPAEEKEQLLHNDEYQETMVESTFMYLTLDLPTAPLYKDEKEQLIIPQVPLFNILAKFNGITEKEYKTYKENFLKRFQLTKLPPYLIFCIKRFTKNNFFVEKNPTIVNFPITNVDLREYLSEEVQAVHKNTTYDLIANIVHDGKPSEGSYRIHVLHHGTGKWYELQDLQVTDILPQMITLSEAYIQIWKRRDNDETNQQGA
Method in brief: as §1

USP4 = target: T4, USP4 (UniProt Q13107)
T4 sequence (whole entry): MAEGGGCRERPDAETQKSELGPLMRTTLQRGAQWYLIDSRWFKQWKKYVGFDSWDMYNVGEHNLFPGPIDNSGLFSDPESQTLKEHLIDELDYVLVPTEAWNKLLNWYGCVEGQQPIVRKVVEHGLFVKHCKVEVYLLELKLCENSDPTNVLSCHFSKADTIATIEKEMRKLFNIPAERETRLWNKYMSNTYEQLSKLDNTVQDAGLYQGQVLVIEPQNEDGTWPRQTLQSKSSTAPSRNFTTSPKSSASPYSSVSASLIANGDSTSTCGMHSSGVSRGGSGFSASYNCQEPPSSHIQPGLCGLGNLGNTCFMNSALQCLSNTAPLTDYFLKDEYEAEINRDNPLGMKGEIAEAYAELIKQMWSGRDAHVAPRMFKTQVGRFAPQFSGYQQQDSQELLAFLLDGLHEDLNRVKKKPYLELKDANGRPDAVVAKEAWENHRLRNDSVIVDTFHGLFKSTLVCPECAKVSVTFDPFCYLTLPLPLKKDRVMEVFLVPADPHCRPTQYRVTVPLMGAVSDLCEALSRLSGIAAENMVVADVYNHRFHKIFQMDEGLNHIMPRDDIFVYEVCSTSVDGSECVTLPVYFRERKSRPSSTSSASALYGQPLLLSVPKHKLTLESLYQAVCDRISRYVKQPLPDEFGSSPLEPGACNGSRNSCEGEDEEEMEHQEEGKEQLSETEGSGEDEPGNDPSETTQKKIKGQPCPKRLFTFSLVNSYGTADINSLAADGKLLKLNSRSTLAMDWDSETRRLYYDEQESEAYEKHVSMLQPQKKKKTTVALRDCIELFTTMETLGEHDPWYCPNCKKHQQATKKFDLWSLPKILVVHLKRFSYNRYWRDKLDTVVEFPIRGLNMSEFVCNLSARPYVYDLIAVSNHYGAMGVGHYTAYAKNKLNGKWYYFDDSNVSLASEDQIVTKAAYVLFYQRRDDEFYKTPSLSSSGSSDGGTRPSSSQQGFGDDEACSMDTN
Method in brief: as §1

Measured: log2 ratio of Biotin-Ahx-Ub-VS probe labelling

CCCn1nccc1NC(=O)CCl
inactive: USP34 -0.0454 | USP36 -0.015 | USP38 -0.241 | USP39 -0.211 | USP4 -0.159
